Screening data from PubChem.
HSP90 refold inh = blocks HSP90-mediated luciferase refolding in reticulocyte lysate. Rabbit reticulocyte lysate, luciferase refolding luminescence, 3 h. inhibition, % at 5.6 µM. 290,000 compounds, 0.91% hits;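 active means inhibition above the screen-wide mean plus 3 SD, computed separately per campaign, cut at about 16% in these data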;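 further: 0% = DMSO wells and 100% = 60 µM geldanamycin wells; inhibitors lower the luminescence because luciferase stays unfolded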
SENP8 block-1 = inhibitors of human SENP8 protease. Q96LD8. recombinant SENP8, Nedd8 substrate fluorescence. inhibition, % at 20 µM. 360,000 compounds, 0.64% hits. AID 602440; in the data active means inhibition mostly above about 40%, no sharp cut-off; inactive means mostly below about 27%
Target sequence (Q96LD8 whole entry, looked up): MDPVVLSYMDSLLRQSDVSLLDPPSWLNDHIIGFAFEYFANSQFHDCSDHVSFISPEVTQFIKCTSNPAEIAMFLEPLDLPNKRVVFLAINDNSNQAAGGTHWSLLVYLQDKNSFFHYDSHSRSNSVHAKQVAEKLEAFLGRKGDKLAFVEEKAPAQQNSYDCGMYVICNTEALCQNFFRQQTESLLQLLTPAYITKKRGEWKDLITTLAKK
SENP6 inh = SENP6 protease inhibition | Q9GZR1 | Recombinant SENP6 catalytic domain, aminoluciferin luminescence | inhibition, % at 10 µM | 330,000 compounds, 1.8% hits;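 active means inhibition above about 50% at the single tested dose, limit read from the data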;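 further: plate controls were DMSO wells with enzyme for no effect and DMSO wells lacking enzyme for full effect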
SENP8 block-2 = inhibitors of human SENP8 protease; inhibition, % at 10 µM; 330,000 compounds, 1.2% hits; Q96LD8; purified SENP8, Z-RLRGG-aminoluciferin cleavage, luminescence; in the data active means inhibition above about 50%
SENP7 block = inhibitors of human SENP7 protease | Q9BQF6 | recombinant SENP7, Z-RLRGG-aminoluciferin luminescence, 40 min | inhibition, % at 5 µM | 330,000 compounds, 1.5% hits | AID 434973;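 active means inhibition above about 50% at the single test dose, limit read from the data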;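 further: plate controls were DMSO with enzyme for no effect and no enzyme buffer wells for full effect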
SENP8 conf = human SENP8 inhibition, confirmed; shares compounds with SENP7 block; Recombinant SENP8, Z-RLRGG-aminoluciferin luminescence, 60 min; inhibition, % at 12.5 µM; 6,200 compounds, 40% hits; AID 488912;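 active means mean inhibition across replicates above about 50%, limit read from the data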
SENP6 confirm = human SENP6 inhibition, confirmed; shares compounds with SENP7 block; recombinant SENP6, Z-RLRGG-aminoluciferin luminescence; inhibition, % at 12.5 µM; 6,200 compounds, 58% hits
SENP7 conf = confirmation of human SENP7 protease inhibitors; shares compounds with SENP7 block; recombinant SENP7, Z-RLRGG-aminoluciferin luminescence, 40 min; inhibition, % at 12.5 µM; 6,200 compounds, 69% hits; AID 488917
Casp3 SENP sel = caspase-3 inhibition (SENP selectivity assay) | 6,200 compounds, 60% hits | inhibition, % at 12.5 µM | shares compounds with SENP7 block | purified caspase-3, Z-DEVD-aminoluciferin luminescence, 60 min;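 active means mean inhibition above about 50%, limit read from the data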;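 further: plate controls were enzyme with DMSO for no effect and wells without caspase-3 for full effect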
Target sequence (P42574 28-227 limits assumed): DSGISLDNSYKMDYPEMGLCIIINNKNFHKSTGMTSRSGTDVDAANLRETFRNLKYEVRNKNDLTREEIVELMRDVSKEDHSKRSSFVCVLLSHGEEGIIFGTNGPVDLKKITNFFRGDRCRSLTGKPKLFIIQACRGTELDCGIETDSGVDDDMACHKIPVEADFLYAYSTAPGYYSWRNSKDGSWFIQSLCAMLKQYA
Luc interf = counter-screen for SENP inhibitors: luminescence interference. shares compounds with SENP7 block. AID 488919. inhibition, % at 12.5 µM. 6,200 compounds, 39% hits. Pre-incubated SENP8/Z-RLRGG-aminoluciferin, luciferase luminescence interference;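 active means mean inhibition above about 50% when retested at one dose, limit read from the data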;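 further: plate controls were DMSO wells with completed reaction for no effect and substrate without enzyme for full effect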
* hit, by the source's call; i = inactive; / = no result given. This is a sample that favours compounds with a hit; in the whole collection about 2.7% have one here.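 How the source made its calls, unless noted: active means mean inhibition above about 50% in the one-dose retest (limit read from the data); inactive means the rest.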

SMILES	HSP90 refold inh	SENP8 block-1	SENP6 inh	SENP8 block-2	SENP7 block	SENP8 conf	SENP6 confirm	SENP7 conf	Casp3 SENP sel	Luc interf
CC(C)n1c(-c2ccc(N(C)C)cc2)nc2ccccc21	9	-493	10	6	-10	/	/	/	/	/
CCOc1c(O)ccc(/C=C2\SC(=S)NC2=O)c1[N+](=O)[O-]	-1	35	24	8	5	/	/	/	/	/
O=C(Nc1nnc(SCc2ccccc2)s1)c1cccc([N+](=O)[O-])c1	2	16	84*	71*	22	68*	66*	83*	53*	44
Cc1ccc(S(=O)(=O)CCC(=O)OC(C)C(=O)Nc2ccc(N3CCOCC3)cc2)cc1 (configuration not stated)	/	11	-17	5	2	/	/	/	/	/
Cc1ccc2nc(/C=C/c3cccc(F)c3)ccc2c1	-3	-300	50*	30	23	8	8	56*	16	59*
O=C(Nc1ccc(Cl)cc1)C1=Cc2ccccc2OC1	-2	-19	66*	45	45	53*	62*	87*	35	34
O=S(=O)(O)c1ccc(SCc2ccccc2)nc1	/	13	17	10	5	/	/	/	/	/
Cc1ccc2c(c1)sc(=NC(=O)C1CC1)n2C	4	-5	14	-6	6	/	/	/	/	/
CCOC(=O)c1sc(=NC(=O)c2ccc(C)c(C)c2)n(C)c1C	-1	-363	-1	7	-4	/	/	/	/	/
Cc1ccc([N+](=O)[O-])cc1/C=N/Nc1nnnn1-c1ccccc1	3	0	-17	-5	11	/	/	/	/	/
CCN(CC)C(=O)Cn1cc(SCC(=O)NCc2ccco2)c2ccccc21	-2	16	3	-2	1	/	/	/	/	/
CCN(CC)C(=O)CSc1ncnc2sccc12	1	1	-2	-6	-7	/	/	/	/	/
COc1ccc(N/C=C/C(=O)c2ccc(Cl)cc2)cc1	3	-12	-6	-13	43	/	/	/	/	/
Cc1ccc(Nc2nnc(SCC(=O)NCCN3C(=O)CSC3=O)s2)cc1C	4	8	25	46	53*	51*	46	78*	64*	55*
CC(C)=CC(=O)Nc1ccc(OCc2ccccc2)cc1	-5	1	73*	49	58*	35	49	76*	42	45
COc1ccc(NC(=S)Nc2cccc3ccccc23)cc1OC	7	-376	88*	77*	63*	4	11	4	1	3
NC(=O)C1CCN(C2=C(Cl)C(=O)c3ccccc3C2=O)CC1	3	-29	50*	27	42	-7	75*	11	-3	-5
CCN(c1ccc(NC(=O)COC(=O)c2cccs2)cc1)C(C)C	-1	14	73*	42	64*	68*	65*	90*	71*	70*
CCOc1cc2c(C#N)c(N(CC)CC)nc(N)c2c(N)n1	/	i	72*	5	45	-2	1	3	10	6
C/C(=N\NC(=O)c1cc(Br)ccc1O)c1cccs1	-1	-231	63*	34	19	27	39	30	40	4
COc1ccc2nc(NC(=O)CSc3cn[nH]n3)sc2c1	0	-5	50*	11	7	31	28	65*	62*	60*
Cn1c(=NC(=O)c2ccccc2[N+](=O)[O-])sc2cccc(F)c21	-1	24	47	20	77*	24	25	18	35	0
CC(C)Cc1csc(NC(=O)c2ccc(Cl)cc2)c1C(=O)O	-8	-64	94*	91*	22	95*	97*	99*	87*	76*
CCCCn1c(O)c(N=Nc2ccccn2)c2ccccc21	0	8	-10	-9	5	/	/	/	/	/
Cc1ccc(CN=C2Nc3ccccc3CS2)cc1	3	14	89*	83*	88*	91*	91*	100*	84*	83*
SMILES	HSP90 refold inh	SENP8 block-1	SENP6 inh	SENP8 block-2	SENP7 block	SENP8 conf	SENP6 confirm	SENP7 conf	Casp3 SENP sel	Luc interf
CCOc1ccc(/C=C/C(=O)c2ccccc2)cc1	5	-5	76*	70*	83*	-24	83*	88*	33	80*
COC(=O)c1sc(NC(=O)c2ccncc2)nc1C	11	9	90*	86*	94*	80*	91*	100*	97*	49
CCc1nnc(NC(=O)CSc2nnc(-c3ccc(S(=O)(=O)N4CCCC4)cc3)n2CC)s1	-2	11	7	5	-5	/	/	/	/	/
COc1ccc(-c2cc(C(=O)Nc3ccccc3)on2)cc1	-7	-2	61*	42	86*	11	19	4	9	5
COC(=O)c1ccc(-c2nc(O)c(C)s2)cc1	1	-222	1	-4	-7	/	/	/	/	/
Cc1ccc(S(=O)(=O)N2CCN(S(=O)(=O)c3c(C)n[nH]c3C)CC2)cc1C	/	18	-6	5	-1	/	/	/	/	/
CC(OC(=O)c1ccc([N+](=O)[O-])s1)C(=O)NC1CCCCC1C (configuration not stated)	/	30	46	55*	11	-1	19	-4	-4	-14
Cc1ccc(S(=O)(=O)N2CCN(C(=O)CCn3nc(C)c(C)c3C)CC2)cc1C	-2	9	-9	5	-1	/	/	/	/	/
CC(=O)c1cccc(N/C=C\C(=O)c2ccc(C)cc2)c1	2	-236	/	/	/	/	/	/	/	/
CCCOc1ncnc2c1[nH]c1ccccc12	3	-105	-4	0	5	/	/	/	/	/
O=C(Nc1ccc(C(=O)Oc2ccccc2)c(O)c1)c1ccco1	-1	-24	91*	73*	82*	80*	81*	96*	66*	32
O=c1c2ccccc2sc2ccc(C#CC3(O)CCCCC3)cc12	/	-260	98*	96*	97*	97*	99*	102*	97*	44
COC(=O)c1cc(NC(=O)CSc2ncn[nH]2)ccc1Cl	-3	-17	-9	-6	-2	/	/	/	/	/
Cc1nc(C)c(-c2ccccc2)c(=O)[nH]1	-4	11	-27	-9	11	/	/	/	/	/
CN(C)S(=O)(=O)c1ccc(C(=O)Nc2ccc3c(c2)CCC3)cc1	-6	10	-1	9	2	/	/	/	/	/
O=C(Nc1ccc2c(c1)OCCO2)c1ccco1	14	7	35	15	54*	38	36	75*	80*	53*
